This is an account of results in PubChem BioAssay (NCATS).

Test [1] has as its target Lysosomal acid glucosylceramidase (Homo sapiens) (UniProt P04062). Description: Glucocerebrosidase-p2 (AID 348; in the data active means potency below about 10 µM; further: potency means the concentration at half of the fitted maximal effect). Conditions: purified GBA, blue fluorogenic substrate, 40 min. The essentials:
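Normal human glucocerebrosidase (0.2 nM) with blue fluorogenic substrate (80 uM final) in citrate/phosphate pH 5.9 with 10mM sodium taurocholate, 0.01% tween-20; 40 min RT, NaOH/glycine stop; fluorescence Ex 365/Em 440; AC50 from a titration from 0.6 nM upwards.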

A short description of test [2]: AP1 Signaling Pathway (AID 357). Further: on the % scale 0 is the no-effect control and ±100 the full control effect. Conditions: ME-180 AP-1-bla reporter, EGF-induced, beta-lactamase ratio, 5 h; at 7.69 µM (top of the series) unless noted. The essentials: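 Cells are seeded overnight, exposed to compound titrations and an EC50 level of EGF for 5 hours at 37 °C, then loaded with CCF4 dye for 2.5 hours. Beta-lactamase activity under the AP-1 element is read as a blue/green ratio.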

Test [3] in a line: Stat Signaling Pathway (AID 446).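 Further: ME-180 cervical cancer cells given 40 pM IL-6 alongside compound; SIE-controlled beta-lactamase reporter measured as 460/530 nm FRET emission ratio; on the % scale 0 is the no-effect control and ±100 the full control effect.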 Conditions: ME-180 SIE beta-lactamase reporter, IL-6 stimulated, 5 h; at 7.69 µM (top of the series) unless noted. The essentials:
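Compound effects on IL-6-induced STAT reporter activity were measured in ME-180 cells. After overnight culture, cells were co-treated with 40 pM IL-6 for 5 hrs before beta-lactamase substrate loading at room temperature.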

For test [4], the target named is Glucocorticoid receptor (Homo sapiens) (UniProt P04150). The experiment in a line: GR-EFC Redistribution (AID 451; calls by dose curve; further: potency means the concentration at half of the fitted maximal effect). Conditions: CHO-K1 GR-EFC translocation, beta-gal luminescence, 2 h. A digest of the protocol:
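Translocation of GR-ED fusion to nuclear EA restores b-gal, read by luminescence after 1 h room-temperature detection. Engineered CHO-K1 biosensor cells, 1,000/well, exposed 2 h at 37 C to titrations up to 46 uM final.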

In test [5] the target is Mitogen-activated protein kinase 10 (Mus musculus) (UniProt Q61831). The experiment in a line: JNK3 AlphaScreen Assay (AID 530).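 Further: kinase came from lysate of stimulated human HepG2 cells; signal reports phosphorylation of biotinylated GST-cJun 1-79 at Ser73 with 10 µM ATP; on the % scale 0 is the no-effect control and ±100 the full control effect.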 Conditions: JNK3 lysate, c-Jun phosphorylation; series mostly up to 57.1 µM. A digest of the protocol: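 qHTS titrations with 15 min compound pre-incubation before adding ATP (10 uM final). Read-out: AlphaScreen of Ser73-phosphorylated biotin-GST-cJun using HepG2 lysate JNK3 activated by IL-1β and TNFα.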
For orientation: In Alpha technology, singlet oxygen from a donor bead excites a nearby acceptor bead.

The target of test [6] is 3',5'-cyclic-AMP phosphodiesterase 4B (Homo sapiens) (UniProt Q07343). Description: qHTS Assay for Inhibitors of PDE-IV (AID 607; active means well fitted activation curve with a large enough effect in the main read-out, with a control signal flat, not every such curve was filed as active; further: % of control where 0% means no effect). Conditions: HEK293 ACTOne CNG channel cells, membrane potential fluorescence; series mostly up to 22.9 µM. A digest of the protocol:
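ACTOne HEK293 cells carry a modified cAMP-gated CNG channel and express endogenous PDE4; plated 1000 cells/well, compounds up to 22.9 uM final. Membrane-potential dye fluorescence (ex 535/em 590) was read; parental cells received 10 uM forskolin + 100 uM RO 20-1724.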
Background: Quantitative high-throughput screening tests each substance at several concentrations.

The nature of test [7]: Primary qHTS for small molecule stabilizers of the endoplasmic reticulum resident proteome: Secreted ER Calcium Modulated Protein (SERCaMP) assay (AID 1508630; active means well fitted curve in the direction sought with a large enough effect; an effect the other way counts as inactive or inconclusive; further: on the % scale 0 is the no-effect control and ±100 the full control effect). Conditions: SH-SY5Y GLuc-SERCaMP (Gaussia luciferase released on ER calcium loss) secretion, thapsigargin, luminescence; series mostly up to 38.4 µM. The essentials: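 The SH-SY5Y reporter protocol was run at 3 concentrations up to 38.3 uM (primary) or 11 concentrations (follow-up): 16 h compound, 100 nM thapsigargin for 4 h, then extracellular luciferase luminescence.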

In test [8] the target is Cytochrome P450 1A2 (Homo sapiens) (UniProt P05177). The experiment in a line: p450-cyp1a2 (AID 410; calls by dose curve; further: potency means the concentration at half of the fitted maximal effect;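 on activity change, negative = inhibition: -100% = full effect of reference inhibitor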). The note with it: recombinant CYP1A2, luciferin-ME demethylation, luminescence; series mostly up to 57 µM. The essentials: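 Luminescent demethylation readout: Luciferin-ME (100uM, equal to Km) turned over by 20nM CYP1A2 for 60 min at room temperature after NADPH regeneration addition, following 10 min compound preincubation. Normalization used 57 uM furafylline as full inhibition.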
Chain of Cytochrome P450 1A2 (Homo sapiens) (P05177 whole entry, looked up): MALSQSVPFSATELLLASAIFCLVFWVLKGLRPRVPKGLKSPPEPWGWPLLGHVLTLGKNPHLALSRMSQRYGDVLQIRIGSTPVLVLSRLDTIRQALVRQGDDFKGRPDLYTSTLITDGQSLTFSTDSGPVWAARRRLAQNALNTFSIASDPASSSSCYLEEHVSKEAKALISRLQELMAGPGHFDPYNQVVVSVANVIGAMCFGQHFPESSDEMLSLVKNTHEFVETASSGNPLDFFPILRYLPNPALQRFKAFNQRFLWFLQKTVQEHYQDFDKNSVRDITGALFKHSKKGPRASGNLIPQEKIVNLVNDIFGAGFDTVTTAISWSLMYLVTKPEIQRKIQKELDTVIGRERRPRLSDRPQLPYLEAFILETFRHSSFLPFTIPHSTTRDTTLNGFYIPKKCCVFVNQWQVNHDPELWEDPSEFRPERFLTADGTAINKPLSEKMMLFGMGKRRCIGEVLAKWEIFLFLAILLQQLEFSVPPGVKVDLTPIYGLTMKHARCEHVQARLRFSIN

Test [9] can be described thus: NFAT Signaling Pathway (AID 444). Conditions: Jurkat NFAT-bla M1, carbachol, beta-lactamase ratio, 5 h; at 7.69 µM (top of the series) unless noted. The essentials:
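Read-out: CCF4 FRET ratio (460 nm/530 nm) after 1 h RT dye loading, used for %activity and AC50 from titration series. Cells: Jurkat NFAT-β-lactamase/M1 line, treated with compound plus 1 uM carbachol for 5 h, 37 °C.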

Test [10] has as its target Glucocorticoid receptor (Homo sapiens) (UniProt P04150). The experiment in a line: GR-GFP Redistribution (AID 450;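 active means compounds whose dose series gives a full or clear partial fitted curve of increased nuclear translocation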; further: potency means the concentration at half of the fitted maximal effect). Conditions: U2OS GR-GFP nuclear translocation, laser cytometry, 2 h.
In test [11] the target is Cytochrome P450 3A4 (Homo sapiens) (UniProt P08684). Description: qHTS Assay for Activators of Cytochrome P450 3A4 (AID 885; active means well fitted curve in the direction sought with a large enough effect; an effect the other way counts as inactive or inconclusive; further: nearly all actives have a fitted effect of over 65% in size). The note with it: recombinant CYP3A4, Luciferin-PPXE luminescence, 60 min; series mostly up to 57.1 µM. The essentials:
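CYP3A4 activity: Luciferin-PPXE O-dealkylation, 25uM substrate, 200mM KPO4, RT throughout. Read-out is luciferase luminescence; higher values reflect activation.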

The target in test [12] is Ubiquitin carboxyl-terminal hydrolase 1 (Homo sapiens) (UniProt O94782). Description: Inhibitors of USP1/UAF1: Pilot qHTS (AID 504865; active means well fitted curve in the direction sought with a large enough effect; an effect the other way counts as inactive or inconclusive;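 further: rhodamine fluorescence freed from ubiquitin-rhodamine substrate followed over time; top concentration of the series differs between compounds; on the % scale 0 is the no-effect control and ±100 the full control effect; nearly all actives have a fitted effect of over 35% in size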). Conditions: purified USP1/UAF1, Ub-rhodamine cleavage fluorescence; series mostly up to 54.9 µM. The essentials:
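USP1/UAF1 complex at 1 nM preincubated 15 min at room temperature with compound, then Ub-Rho substrate added at 150 nM final. Fluorescence (480/540 nm) read kinetically in 50 mM HEPES pH 7.8, 0.5 mM EDTA, 1 mM TCEP, 0.1 mg/ml BSA, 0.01% Tween-20.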

In test [13] the target is Cytochrome P450 3A4 (Homo sapiens) (UniProt P08684). The experiment in a line: qHTS Assay for Inhibitors and Substrates of Cytochrome P450 3A4 (AID 884; active means well fitted curve in the direction sought with a large enough effect; an effect the other way counts as inactive or inconclusive; further: nearly all actives have a fitted effect of over 50% in size; further: potency means the concentration at half of the fitted maximal effect). The note with it: recombinant CYP3A4, Luciferin-PPXE luminescence; series mostly up to 57.1 µM. A digest of the protocol: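 Luminescent readout of luciferin produced by CYP3A4 (20 nM) dealkylation of Luciferin-PPXE, 25 uM (its KM). NADPH-driven reaction ran 60 min at RT after 10 min compound preincubation; data scaled to 57 uM ketoconazole as 100% inhibition.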
Chain of Cytochrome P450 3A4 (Homo sapiens) (P08684 whole entry, looked up): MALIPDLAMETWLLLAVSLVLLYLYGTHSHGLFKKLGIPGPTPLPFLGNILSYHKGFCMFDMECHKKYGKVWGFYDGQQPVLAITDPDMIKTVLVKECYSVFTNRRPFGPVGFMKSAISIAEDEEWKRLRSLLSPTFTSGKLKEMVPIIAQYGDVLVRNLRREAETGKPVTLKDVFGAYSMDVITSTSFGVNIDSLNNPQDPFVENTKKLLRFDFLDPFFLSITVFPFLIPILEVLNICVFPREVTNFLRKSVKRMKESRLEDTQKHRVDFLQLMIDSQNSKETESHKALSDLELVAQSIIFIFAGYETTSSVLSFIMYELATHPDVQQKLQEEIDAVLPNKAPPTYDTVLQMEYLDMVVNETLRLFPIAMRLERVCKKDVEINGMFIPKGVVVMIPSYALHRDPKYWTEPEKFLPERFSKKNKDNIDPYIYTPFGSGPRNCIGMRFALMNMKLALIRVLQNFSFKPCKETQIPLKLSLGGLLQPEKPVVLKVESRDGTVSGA

Test [14] can be described thus: qHTS Assay for Identification of Small Molecule Agonists for Hypoxia Response Element Signaling Pathway (AID 914; active means well fitted activation curve with a large enough effect in the signal ratio, with a control signal flat, not every such curve was filed as active; the % refers to the signal ratio; further: % of control where 0% means no effect). Conditions: ME-180 (cervical carcinoma) HRE-bla reporter, beta-lactamase ratio, CoCl2, 17 h; activation: hits give high values. A digest of the protocol: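 AC50 values come from titration-series %Activity, taken as the 460/530nm ratio of CCF4 fluorescence (excitation 405nm). CellSensor HRE-bla ME-180 cells were treated 17 hours at 37 C with compound plus an EC50 level of CoCl2.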

The target of test [15] is Cytochrome P450 2C19 (Homo sapiens) (UniProt P33261). The experiment in a line: qHTS Assay for Inhibitors and Substrates of Cytochrome P450 2C19 (AID 899; active means well fitted curve in the direction sought with a large enough effect; an effect the other way counts as inactive or inconclusive; further: potency means the concentration at half of the fitted maximal effect; nearly all actives have a fitted effect of over 60% in size). Conditions: recombinant CYP2C19, luciferin-H EGE luminescence; series mostly up to 57.1 µM. The essentials: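 Luminescence readout of luciferin formed from 10uM Luciferin-H EGE (KM level) by 5 nM CYP2C19 in 50mM KPO4. 60 min NADPH-driven reaction at 37C after 10 min compound preincubation; data scaled to 57uM ketoconazole inhibition.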
Chain of Cytochrome P450 2C19 (Homo sapiens) (P33261 whole entry, looked up): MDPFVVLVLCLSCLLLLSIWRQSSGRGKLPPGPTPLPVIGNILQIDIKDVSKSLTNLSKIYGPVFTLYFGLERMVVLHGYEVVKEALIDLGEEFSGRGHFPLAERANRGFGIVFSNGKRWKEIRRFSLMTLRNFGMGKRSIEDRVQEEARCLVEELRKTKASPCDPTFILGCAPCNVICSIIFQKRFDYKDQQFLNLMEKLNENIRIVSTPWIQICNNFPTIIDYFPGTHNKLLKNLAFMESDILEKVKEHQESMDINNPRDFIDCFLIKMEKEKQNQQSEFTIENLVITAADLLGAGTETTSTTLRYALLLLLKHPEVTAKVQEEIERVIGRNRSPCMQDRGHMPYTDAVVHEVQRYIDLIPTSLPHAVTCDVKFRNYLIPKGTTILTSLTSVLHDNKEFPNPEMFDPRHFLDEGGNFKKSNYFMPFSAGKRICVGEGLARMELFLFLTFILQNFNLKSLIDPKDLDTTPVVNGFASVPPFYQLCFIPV

Test [16] in a line: Confirmation and Secondary Assay for Modulators of Hemoglobin Beta Chain Splicing at IVS2 654 locus (AID 910; active means well fitted curve in the direction sought with a large enough effect; an effect the other way counts as inactive or inconclusive;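 further: HeLa cells stably carrying EGFP split by mutant beta-globin IVS2-654 intron; per-well total GFP intensity by laser scanning cytometry after 2-day treatment; % of control where 0% means no effect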). Conditions: HeLa EGFP-654 splicing reporter, GFP fluorescence, 48 h; series mostly up to 38.3 µM. The essentials:
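Readout: per-well total peak green fluorescence (488 nm ex, 500–520 nm em) from objects 5–250 µm, reflecting correct splicing of an EGFP-654 reporter. Compounds were applied for 2 days at 37 °C to overnight-plated HeLa EGFP-654 cells; controls were DMSO and 500 nM IVS2-654 PNA.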

A short description of test [17]: Confirmation and Secondary Assay for Modulators of Hemoglobin Beta Chain Splicing at IVS2 705 locus (AID 930; active means well fitted curve in the direction sought with a large enough effect; an effect the other way counts as inactive or inconclusive;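 further: HeLa cells stably expressing the EGFP-705 splicing reporter; % of control where 0% means no effect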). Conditions: HeLa EGFP-705 splicing reporter, GFP fluorescence, 48 h; series mostly up to 38.3 µM. A digest of the protocol:
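Restored EGFP fluorescence after 2-day compound exposure reports splicing correction in IVS2-705 EGFP reporter HeLa cells; positive control was 500 nM splice-blocking PNA oligo. Signal measured as well total peak GFP intensity (488 nm excitation).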

Values without a mark were called inactive. Results filed as inconclusive are left out. Active and inactive are the calls of the source. Unless noted, the call rests on the fitted dose curve; in most records, active means well fitted curve in either direction with a large enough effect (not every such curve was filed as active); inconclusive means small, poorly fitted or top-dose-only effect, or another doubt; inactive means flat fitted curve, though single readings scatter.

Chain of Glucocorticoid receptor (Homo sapiens) (P04150 whole entry, looked up, the tested form may be a part): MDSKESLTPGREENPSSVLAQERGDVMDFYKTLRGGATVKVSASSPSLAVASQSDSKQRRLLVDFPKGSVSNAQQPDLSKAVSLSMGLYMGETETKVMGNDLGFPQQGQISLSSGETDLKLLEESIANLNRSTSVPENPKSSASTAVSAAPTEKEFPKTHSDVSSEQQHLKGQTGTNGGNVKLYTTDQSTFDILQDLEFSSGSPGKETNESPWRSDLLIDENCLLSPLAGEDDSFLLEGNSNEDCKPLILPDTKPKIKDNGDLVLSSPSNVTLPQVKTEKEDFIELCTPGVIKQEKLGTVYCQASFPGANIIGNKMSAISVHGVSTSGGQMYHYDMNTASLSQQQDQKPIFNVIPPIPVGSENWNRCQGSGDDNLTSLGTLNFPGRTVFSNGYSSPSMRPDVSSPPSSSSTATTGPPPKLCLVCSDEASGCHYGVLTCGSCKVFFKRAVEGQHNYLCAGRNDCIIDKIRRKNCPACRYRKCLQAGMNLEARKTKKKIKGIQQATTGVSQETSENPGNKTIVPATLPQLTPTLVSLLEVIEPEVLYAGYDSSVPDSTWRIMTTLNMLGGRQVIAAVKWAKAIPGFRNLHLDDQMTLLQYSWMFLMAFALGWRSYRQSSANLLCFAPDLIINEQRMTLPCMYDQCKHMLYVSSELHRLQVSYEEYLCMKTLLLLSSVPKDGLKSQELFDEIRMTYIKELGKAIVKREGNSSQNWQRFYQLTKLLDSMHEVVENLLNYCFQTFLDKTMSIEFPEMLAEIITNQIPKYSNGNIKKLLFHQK
Chain of 3',5'-cyclic-AMP phosphodiesterase 4B (Homo sapiens) (Q07343 whole entry, looked up): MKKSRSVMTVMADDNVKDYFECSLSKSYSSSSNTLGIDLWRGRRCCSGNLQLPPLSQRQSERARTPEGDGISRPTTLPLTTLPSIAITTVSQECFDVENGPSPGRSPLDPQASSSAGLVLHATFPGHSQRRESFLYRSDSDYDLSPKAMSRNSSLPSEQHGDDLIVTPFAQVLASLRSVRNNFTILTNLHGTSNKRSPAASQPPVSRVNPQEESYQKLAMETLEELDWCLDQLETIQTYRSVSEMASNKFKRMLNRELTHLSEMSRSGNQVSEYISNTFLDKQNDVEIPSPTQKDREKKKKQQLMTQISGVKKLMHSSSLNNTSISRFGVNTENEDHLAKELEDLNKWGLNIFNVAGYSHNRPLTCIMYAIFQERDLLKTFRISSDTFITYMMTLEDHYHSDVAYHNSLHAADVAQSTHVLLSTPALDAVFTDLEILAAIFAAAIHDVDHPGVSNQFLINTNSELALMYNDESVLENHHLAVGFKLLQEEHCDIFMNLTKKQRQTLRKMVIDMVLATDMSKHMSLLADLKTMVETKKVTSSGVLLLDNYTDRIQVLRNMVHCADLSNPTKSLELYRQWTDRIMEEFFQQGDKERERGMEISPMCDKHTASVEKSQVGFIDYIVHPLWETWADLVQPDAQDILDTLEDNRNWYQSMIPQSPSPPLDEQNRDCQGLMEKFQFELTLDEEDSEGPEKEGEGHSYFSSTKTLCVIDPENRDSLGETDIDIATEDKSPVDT
Chain of Lysosomal acid glucosylceramidase (Homo sapiens) (P04062 whole entry, looked up): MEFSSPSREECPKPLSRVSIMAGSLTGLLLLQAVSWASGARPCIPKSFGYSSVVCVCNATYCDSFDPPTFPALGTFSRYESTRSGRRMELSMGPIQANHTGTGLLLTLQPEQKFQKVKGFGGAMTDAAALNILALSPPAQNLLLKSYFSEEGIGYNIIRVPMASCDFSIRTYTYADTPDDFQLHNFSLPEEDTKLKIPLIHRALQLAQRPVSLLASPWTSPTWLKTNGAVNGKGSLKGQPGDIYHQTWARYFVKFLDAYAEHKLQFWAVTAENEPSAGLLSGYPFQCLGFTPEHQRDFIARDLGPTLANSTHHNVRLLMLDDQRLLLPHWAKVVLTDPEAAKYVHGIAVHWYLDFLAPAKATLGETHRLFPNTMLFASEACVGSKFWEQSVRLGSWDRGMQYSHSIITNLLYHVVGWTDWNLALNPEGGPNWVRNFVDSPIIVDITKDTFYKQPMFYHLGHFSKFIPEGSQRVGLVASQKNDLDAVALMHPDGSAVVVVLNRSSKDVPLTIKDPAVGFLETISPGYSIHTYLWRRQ
Chain of Ubiquitin carboxyl-terminal hydrolase 1 (Homo sapiens) (O94782 whole entry, looked up): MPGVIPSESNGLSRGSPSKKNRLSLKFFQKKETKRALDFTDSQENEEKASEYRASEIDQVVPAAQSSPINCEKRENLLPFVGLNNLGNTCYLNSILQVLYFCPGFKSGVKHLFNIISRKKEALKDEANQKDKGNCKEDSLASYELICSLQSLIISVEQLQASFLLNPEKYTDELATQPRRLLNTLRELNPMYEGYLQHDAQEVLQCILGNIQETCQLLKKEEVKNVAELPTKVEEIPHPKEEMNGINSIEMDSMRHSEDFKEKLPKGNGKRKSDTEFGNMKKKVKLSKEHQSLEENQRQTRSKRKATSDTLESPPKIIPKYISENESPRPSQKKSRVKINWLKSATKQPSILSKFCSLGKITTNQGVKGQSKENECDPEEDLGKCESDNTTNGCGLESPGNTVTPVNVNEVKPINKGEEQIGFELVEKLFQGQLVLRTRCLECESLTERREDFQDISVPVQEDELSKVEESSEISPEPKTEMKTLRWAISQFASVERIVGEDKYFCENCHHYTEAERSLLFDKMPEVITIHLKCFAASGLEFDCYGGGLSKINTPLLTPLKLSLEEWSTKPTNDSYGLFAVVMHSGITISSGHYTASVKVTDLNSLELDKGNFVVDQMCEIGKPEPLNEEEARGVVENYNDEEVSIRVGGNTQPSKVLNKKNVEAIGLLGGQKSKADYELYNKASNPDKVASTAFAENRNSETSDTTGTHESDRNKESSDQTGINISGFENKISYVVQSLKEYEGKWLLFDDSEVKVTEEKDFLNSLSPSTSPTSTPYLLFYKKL

`CC(=O)N1CCC2(CCN(Cc3ccc(C#N)cc3)CC2)CC1`: the figures for the Potency in test [1] and in test [4] were > 11.4 µM and > 46 µM, respectively. The activity change, negative = inhibition in [2] was -3.09%. Also, the activity, negative = inhibition in test [3] was 6.19%. Further, the Potency result in test [5] and in test [6] was “inactive” each time. Besides, the outcome in [7] was inactive.
For `Cc1cnc(CNc2nc(-c3ccccc3Cl)nc3ccccc23)cn1`, the Potency in test [1] is > 11.4 µM; in [8], 6.31 µM (active); in [10] it was > 46 µM; in test [4], > 46 µM. In [9], the activity change, negative = inhibition was 9.67%. For the same molecule, the activity, negative = inhibition in [3] is -10.8%. Further, the Potency result in test [5], in test [6], in test [11] and in [12] was “inactive” in each case. For the same molecule, the result in test [7] was inactive.
In the case of `O=C(c1ccco1)N1CCC2(CC1)CCN(c1ccccn1)CC2`, the results for the Potency in test [1] and in test [4] were > 11.4 µM and > 46 µM, respectively. Moreover, the activity change, negative = inhibition in [2] was -7.81%. The activity, negative = inhibition in [3] was -0.852%. The Potency entry in test [5], in [6] and in test [13] was “inactive” in each case. Moreover, the result in [7] was inactive.
Consider `Cc1noc(C)c1C(=O)N1CCC2(CC1)CCN(C(c1ccccc1)c1ccccc1)CC2`, for which the figures for the Potency in test [1] and in test [4] were > 11.4 µM and > 46 µM, respectively. For the same molecule, the activity change, negative = inhibition in test [2] is -6.81%. For the same molecule, in test [3], the activity, negative = inhibition was 10.1%. In test [5], the Potency entry is “inactive”. In addition, the activation in [14] is -2.4%. The result in test [7] was inactive.
Turning to `Cc1cccc(CNc2cc(-c3ccc(N(C)C)cc3)ncn2)c1`, the Potency in test [1] is > 11.4 µM; in test [8], 1 µM (active); in [10] it was > 46 µM; in test [4], > 46 µM; in [13], 6.31 µM (active); in test [15] it was 3.16 µM (active). Also, the activity change, negative = inhibition in test [9] was -5.57%. In addition, in [3], the activity, negative = inhibition was -19.8%. Also, the Potency entry in [5], in test [6], in test [11] and in test [16] was “inactive” in each case. The molecule was classed as inactive in test [17] and in test [7].
In the case of `N#Cc1ccc(CN2CCCC3(CCN(C(=O)c4cnccn4)CC3)C2)cc1`, the results for the Potency in test [1] and in test [4] were > 11.4 µM and > 46 µM, respectively. Also, in test [2], the activity change, negative = inhibition is -6.06%. Besides, in test [3], the activity, negative = inhibition was -1.62%. Further, the Potency entry in [5] and in test [6] was “inactive” in each case. Further, in test [14], the activation was -10.7%. Further, the outcome in test [7] was inactive.
For `O=C(Oc1ccccc1)N1CCC2(CCCN(c3cccc(-c4ccccc4)c3)C2)CC1`, the figures for the Potency in test [1] and in test [4] were > 11.4 µM and > 46 µM, respectively. Besides, the Potency result in [8], in test [5], in test [6] and in test [11] was “inactive” in each case. Further, the activity change, negative = inhibition in test [9] is -27.7%. In addition, the activity, negative = inhibition in test [3] was 2.68%. The result in test [7] was inactive.
`COc1cccc(Nc2ncc3nc(-c4ccc(Cl)cc4)c(=O)n(CCC#N)c3n2)c1`: the Potency in test [1] is > 11.4 µM; in test [8], 5.01 µM (active); in [10], > 9.22 µM; in [4] it was > 46 µM. For the same molecule, the activity, negative = inhibition in [3] was -26.2%. For the same molecule, the Potency entry in [5], in test [6] and in test [11] was “inactive” in each case. The result in test [7] was inactive.
